# Results taken from ChEMBL document CHEMBL1961873, “Compounds: GSK PKIS; Assays: Nanosyn kinase panel” (2012).
# Key:
# [1] = molecular target: Protein kinase C gamma type (Homo sapiens) (UniProt P05129); details: at 1 µM;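 also: each value is an averaged percent inhibition of the enzyme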
# [2] = molecular target: T1, Protein kinase C iota type (Homo sapiens) (UniProt P41743); details: at 0.1 µM
# T1 sequence (whole entry): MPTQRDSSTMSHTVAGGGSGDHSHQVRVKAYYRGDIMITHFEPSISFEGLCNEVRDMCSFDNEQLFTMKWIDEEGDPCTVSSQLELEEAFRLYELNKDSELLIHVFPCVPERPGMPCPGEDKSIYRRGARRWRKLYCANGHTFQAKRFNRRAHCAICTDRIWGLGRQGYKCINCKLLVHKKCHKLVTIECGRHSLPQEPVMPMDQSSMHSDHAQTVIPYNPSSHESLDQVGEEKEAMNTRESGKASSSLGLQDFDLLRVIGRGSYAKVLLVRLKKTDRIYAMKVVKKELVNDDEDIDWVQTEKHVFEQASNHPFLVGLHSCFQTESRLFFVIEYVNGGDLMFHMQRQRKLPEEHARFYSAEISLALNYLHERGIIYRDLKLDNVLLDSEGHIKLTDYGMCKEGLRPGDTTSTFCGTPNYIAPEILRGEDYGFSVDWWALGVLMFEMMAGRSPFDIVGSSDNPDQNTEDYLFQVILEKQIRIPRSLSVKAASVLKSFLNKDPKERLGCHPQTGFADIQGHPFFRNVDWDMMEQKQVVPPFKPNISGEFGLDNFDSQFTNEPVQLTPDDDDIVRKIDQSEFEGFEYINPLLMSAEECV
# [3] = molecular target: T1, Protein kinase C iota type (Homo sapiens); details: at 1 µM
# [4] = molecular target: Protein kinase C theta type (Homo sapiens) (UniProt Q04759); details: at 0.1 µM
# [5] = molecular target: Protein kinase C theta type (Homo sapiens) (UniProt Q04759); details: at 1 µM
# [6] = molecular target: Protein kinase C beta type (Homo sapiens) (UniProt P05771); details: at 0.1 µM
# [7] = molecular target: Protein kinase C beta type (Homo sapiens) (UniProt P05771); details: at 1 µM
# [8] = molecular target: T2, Serine/threonine-protein kinase D1 (Homo sapiens) (UniProt Q15139); details: at 0.1 µM
# T2 sequence (whole entry): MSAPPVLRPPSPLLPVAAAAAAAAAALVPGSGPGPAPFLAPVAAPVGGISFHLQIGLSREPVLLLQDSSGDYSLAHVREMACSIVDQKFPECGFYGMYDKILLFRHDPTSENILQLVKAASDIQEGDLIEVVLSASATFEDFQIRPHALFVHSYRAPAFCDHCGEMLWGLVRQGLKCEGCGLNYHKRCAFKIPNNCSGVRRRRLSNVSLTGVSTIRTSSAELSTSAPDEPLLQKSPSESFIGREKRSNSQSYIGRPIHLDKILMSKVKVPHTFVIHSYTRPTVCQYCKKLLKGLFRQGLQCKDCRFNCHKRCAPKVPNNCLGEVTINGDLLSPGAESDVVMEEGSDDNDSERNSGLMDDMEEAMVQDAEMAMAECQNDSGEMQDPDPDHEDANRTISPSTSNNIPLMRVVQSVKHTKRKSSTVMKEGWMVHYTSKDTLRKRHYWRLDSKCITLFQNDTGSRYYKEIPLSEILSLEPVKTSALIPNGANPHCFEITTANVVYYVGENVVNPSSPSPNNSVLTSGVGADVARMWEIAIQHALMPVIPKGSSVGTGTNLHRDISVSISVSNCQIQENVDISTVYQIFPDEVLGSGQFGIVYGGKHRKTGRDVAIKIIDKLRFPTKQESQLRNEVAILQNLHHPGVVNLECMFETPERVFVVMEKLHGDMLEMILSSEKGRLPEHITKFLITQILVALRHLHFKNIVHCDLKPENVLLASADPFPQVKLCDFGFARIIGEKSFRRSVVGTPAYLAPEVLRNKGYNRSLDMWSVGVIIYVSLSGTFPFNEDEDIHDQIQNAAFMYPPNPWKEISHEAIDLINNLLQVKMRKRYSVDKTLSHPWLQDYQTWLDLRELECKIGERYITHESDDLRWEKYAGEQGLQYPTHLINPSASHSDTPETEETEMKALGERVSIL
# [9] = molecular target: T2, Serine/threonine-protein kinase D1 (Homo sapiens); details: at 1 µM
# [10] = molecular target: T3, Serine/threonine-protein kinase D2 (Homo sapiens) (UniProt Q9BZL6); details: at 0.1 µM
# T3 sequence (whole entry): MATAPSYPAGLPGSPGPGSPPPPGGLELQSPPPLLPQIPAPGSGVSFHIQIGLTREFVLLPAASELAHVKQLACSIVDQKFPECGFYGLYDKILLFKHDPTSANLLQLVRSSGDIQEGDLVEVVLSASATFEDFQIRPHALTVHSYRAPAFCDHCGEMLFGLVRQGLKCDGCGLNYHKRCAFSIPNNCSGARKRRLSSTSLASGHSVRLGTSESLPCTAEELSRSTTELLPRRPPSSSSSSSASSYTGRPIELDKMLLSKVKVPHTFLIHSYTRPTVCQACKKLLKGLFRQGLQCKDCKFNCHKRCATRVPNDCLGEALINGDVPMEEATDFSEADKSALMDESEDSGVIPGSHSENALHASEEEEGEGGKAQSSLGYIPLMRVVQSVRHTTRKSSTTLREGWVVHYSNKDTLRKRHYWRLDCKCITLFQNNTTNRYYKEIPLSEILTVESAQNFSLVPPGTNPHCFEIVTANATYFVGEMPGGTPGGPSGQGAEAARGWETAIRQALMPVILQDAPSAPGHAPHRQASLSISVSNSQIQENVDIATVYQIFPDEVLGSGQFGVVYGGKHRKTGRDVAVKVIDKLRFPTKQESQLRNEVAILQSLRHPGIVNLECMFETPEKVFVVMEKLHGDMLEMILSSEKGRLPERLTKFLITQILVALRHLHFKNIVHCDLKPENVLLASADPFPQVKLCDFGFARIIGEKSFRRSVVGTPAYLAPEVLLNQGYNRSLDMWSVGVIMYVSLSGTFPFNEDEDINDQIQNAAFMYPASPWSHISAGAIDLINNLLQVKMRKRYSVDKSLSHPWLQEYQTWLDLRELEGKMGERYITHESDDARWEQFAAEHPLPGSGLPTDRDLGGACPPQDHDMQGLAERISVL
# [11] = molecular target: T3, Serine/threonine-protein kinase D2 (Homo sapiens); details: at 1 µM
# [12] = molecular target: T4, Serine/threonine-protein kinase D3 (Homo sapiens) (UniProt O94806); details: at 0.1 µM
# T4 sequence (whole entry): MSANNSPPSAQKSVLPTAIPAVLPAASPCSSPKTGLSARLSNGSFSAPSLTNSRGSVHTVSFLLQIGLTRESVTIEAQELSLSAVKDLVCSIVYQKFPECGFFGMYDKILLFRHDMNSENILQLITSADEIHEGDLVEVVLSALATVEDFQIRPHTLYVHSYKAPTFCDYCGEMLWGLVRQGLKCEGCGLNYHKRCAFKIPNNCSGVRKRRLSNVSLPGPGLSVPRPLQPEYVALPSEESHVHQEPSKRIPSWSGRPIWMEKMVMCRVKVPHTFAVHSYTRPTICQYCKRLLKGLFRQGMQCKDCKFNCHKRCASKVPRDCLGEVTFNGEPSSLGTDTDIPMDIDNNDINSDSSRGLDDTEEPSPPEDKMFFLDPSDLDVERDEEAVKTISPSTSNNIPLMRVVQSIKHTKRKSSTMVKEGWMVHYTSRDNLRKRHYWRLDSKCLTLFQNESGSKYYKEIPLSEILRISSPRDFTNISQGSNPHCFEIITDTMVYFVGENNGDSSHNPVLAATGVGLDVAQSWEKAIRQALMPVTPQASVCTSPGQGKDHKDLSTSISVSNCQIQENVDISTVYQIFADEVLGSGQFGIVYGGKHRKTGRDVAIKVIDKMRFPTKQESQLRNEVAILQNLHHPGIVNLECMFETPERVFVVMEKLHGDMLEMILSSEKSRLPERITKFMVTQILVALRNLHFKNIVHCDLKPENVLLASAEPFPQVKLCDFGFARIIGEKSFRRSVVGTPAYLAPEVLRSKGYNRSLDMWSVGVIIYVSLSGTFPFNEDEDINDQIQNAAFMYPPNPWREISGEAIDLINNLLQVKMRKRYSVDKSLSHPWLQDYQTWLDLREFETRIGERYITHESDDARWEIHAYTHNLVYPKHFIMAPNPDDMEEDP
# [13] = molecular target: T4, Serine/threonine-protein kinase D3 (Homo sapiens); details: at 1 µM
# [14] = molecular target: T5, cGMP-dependent protein kinase 1 (Homo sapiens) (UniProt Q13976); details: at 0.1 µM
# T5 sequence (whole entry): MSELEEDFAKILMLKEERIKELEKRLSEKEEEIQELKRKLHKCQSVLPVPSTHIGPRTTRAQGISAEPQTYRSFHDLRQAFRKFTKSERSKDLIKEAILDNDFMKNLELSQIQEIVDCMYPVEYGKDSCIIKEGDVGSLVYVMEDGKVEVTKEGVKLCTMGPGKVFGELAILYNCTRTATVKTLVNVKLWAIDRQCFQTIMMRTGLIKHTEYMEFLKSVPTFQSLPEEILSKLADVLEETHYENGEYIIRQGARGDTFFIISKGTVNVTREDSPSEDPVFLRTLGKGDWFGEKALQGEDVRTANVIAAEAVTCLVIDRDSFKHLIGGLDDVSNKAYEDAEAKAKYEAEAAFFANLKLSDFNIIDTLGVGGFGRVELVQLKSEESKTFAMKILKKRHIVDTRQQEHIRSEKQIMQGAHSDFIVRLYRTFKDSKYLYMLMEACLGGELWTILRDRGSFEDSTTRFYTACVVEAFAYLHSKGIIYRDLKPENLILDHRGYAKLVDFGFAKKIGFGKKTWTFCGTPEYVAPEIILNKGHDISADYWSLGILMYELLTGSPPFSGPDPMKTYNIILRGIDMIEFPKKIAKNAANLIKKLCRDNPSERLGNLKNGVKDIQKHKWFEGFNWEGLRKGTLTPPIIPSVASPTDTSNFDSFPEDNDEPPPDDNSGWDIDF
# [15] = molecular target: T5, cGMP-dependent protein kinase 1 (Homo sapiens); details: at 1 µM
# [16] = molecular target: T6, cGMP-dependent protein kinase 2 (Homo sapiens) (UniProt Q13237); details: at 0.1 µM
# T6 sequence (whole entry): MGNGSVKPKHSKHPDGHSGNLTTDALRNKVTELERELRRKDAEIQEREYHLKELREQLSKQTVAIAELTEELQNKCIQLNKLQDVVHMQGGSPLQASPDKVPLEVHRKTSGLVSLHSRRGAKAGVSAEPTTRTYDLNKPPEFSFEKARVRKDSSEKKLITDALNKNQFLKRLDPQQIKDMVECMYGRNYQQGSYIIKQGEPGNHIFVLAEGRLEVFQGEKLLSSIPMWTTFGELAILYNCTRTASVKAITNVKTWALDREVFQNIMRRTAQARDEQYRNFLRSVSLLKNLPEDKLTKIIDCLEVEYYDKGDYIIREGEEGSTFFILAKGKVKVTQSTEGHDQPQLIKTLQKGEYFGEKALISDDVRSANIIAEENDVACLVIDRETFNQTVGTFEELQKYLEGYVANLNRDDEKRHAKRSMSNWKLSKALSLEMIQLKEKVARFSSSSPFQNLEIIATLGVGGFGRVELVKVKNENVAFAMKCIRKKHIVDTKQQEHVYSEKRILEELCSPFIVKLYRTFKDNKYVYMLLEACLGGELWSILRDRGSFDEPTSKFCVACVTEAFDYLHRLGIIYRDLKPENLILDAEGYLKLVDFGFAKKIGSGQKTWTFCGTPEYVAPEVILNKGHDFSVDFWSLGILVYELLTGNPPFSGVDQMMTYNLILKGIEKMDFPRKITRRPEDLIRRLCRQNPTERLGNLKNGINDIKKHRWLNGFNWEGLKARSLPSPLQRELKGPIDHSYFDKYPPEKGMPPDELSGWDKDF
# [17] = molecular target: T6, cGMP-dependent protein kinase 2 (Homo sapiens); details: at 1 µM
# [18] = molecular target: T7, cAMP-dependent protein kinase catalytic subunit PRKX (Homo sapiens) (UniProt P51817); details: at 0.1 µM
# T7 sequence (whole entry): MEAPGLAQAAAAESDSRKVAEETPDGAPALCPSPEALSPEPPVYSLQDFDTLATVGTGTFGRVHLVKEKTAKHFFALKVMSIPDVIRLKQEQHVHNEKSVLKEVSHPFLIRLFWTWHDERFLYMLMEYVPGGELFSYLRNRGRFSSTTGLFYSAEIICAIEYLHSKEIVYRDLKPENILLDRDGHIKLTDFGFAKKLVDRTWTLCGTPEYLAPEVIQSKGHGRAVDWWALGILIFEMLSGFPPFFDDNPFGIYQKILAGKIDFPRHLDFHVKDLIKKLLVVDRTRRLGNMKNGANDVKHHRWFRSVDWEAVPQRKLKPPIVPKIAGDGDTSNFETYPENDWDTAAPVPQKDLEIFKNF
# [19] = molecular target: T7, cAMP-dependent protein kinase catalytic subunit PRKX (Homo sapiens); details: at 1 µM
# [20] = molecular target: Rho-associated protein kinase 1 (Homo sapiens) (UniProt Q13464); details: at 0.1 µM;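 also: values are mean percent inhibition of ROCK1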
# Sequence of Rho-associated protein kinase 1 (Homo sapiens) (Q13464 2-1354 limits assumed): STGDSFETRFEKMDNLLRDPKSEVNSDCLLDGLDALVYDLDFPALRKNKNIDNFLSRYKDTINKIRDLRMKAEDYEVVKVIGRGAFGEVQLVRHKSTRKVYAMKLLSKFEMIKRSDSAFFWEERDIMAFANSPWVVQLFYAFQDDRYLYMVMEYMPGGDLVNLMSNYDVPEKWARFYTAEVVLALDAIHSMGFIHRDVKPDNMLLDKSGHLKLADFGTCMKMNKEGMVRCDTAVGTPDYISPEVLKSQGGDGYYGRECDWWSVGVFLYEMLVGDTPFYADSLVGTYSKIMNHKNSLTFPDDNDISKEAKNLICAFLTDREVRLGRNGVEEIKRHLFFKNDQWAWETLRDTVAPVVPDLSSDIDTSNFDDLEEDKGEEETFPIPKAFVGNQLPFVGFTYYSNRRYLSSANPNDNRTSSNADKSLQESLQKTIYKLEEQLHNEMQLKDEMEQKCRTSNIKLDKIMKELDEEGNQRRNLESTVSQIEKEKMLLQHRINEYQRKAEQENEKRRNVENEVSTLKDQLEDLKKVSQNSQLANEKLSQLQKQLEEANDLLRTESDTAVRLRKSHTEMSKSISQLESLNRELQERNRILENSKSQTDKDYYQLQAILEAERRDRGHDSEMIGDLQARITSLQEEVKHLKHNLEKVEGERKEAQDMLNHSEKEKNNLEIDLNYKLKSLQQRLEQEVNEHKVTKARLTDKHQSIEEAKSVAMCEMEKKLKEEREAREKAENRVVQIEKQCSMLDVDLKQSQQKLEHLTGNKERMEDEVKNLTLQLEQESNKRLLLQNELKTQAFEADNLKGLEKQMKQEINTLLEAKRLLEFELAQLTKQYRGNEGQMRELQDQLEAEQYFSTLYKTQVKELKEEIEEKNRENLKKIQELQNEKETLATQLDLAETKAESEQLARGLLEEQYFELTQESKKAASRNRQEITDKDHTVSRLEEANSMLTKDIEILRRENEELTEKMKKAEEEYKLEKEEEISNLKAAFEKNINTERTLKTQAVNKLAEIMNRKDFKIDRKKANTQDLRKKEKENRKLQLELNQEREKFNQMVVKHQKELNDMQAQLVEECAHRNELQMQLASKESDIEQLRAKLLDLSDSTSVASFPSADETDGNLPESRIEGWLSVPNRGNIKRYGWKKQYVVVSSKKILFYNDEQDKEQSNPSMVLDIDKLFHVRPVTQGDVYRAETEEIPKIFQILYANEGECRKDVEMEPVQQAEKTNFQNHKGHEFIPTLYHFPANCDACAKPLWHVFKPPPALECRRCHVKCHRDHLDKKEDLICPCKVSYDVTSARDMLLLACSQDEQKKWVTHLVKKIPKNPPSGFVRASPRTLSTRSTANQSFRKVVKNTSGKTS
# Sequence of Protein kinase C beta type (Homo sapiens) (P05771 2-671 limits assumed): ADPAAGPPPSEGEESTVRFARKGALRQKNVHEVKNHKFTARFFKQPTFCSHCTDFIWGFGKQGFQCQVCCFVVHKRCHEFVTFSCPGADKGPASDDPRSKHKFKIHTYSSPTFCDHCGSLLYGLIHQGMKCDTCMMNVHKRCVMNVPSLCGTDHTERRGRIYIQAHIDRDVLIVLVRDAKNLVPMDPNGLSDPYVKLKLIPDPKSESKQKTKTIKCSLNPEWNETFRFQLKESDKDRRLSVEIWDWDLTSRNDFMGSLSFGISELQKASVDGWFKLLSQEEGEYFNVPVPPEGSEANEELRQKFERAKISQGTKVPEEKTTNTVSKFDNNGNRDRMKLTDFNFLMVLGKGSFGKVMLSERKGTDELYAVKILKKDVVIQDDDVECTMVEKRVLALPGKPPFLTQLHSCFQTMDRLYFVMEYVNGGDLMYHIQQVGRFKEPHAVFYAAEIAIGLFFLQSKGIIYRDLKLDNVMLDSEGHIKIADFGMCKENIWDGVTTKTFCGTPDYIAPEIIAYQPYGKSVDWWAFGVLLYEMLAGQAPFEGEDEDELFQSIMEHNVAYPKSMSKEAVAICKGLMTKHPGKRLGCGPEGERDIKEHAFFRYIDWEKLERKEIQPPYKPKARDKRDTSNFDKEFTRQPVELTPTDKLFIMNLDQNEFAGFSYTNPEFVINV
# Sequence of Protein kinase C theta type (Homo sapiens) (Q04759 whole entry, looked up): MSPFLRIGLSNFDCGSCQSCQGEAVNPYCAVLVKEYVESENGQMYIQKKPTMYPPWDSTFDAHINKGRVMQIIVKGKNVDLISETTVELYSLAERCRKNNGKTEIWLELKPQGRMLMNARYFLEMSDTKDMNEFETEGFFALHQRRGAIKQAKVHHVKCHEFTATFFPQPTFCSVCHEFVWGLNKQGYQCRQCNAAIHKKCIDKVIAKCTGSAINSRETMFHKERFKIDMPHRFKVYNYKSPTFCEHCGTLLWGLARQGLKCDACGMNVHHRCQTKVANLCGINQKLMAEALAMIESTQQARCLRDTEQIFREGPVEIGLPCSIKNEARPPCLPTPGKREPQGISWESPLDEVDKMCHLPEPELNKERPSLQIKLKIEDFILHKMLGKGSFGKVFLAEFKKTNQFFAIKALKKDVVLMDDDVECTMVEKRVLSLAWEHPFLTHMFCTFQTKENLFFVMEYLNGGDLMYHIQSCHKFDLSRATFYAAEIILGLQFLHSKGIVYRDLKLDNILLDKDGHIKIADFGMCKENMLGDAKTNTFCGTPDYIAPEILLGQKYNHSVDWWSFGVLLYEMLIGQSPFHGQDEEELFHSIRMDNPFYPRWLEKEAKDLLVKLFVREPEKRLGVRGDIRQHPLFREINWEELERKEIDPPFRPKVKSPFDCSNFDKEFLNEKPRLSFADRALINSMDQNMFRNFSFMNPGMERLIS
SMILES,inhibition [1] [%],inhibition [2] [%],inhibition [3] [%],inhibition [4] [%],inhibition [5] [%],inhibition [6] [%],inhibition [7] [%],inhibition [8] [%],inhibition [9] [%],inhibition [10] [%],inhibition [11] [%],inhibition [12] [%],inhibition [13] [%],inhibition [14] [%],inhibition [15] [%],inhibition [16] [%],inhibition [17] [%],inhibition [18] [%],inhibition [19] [%],inhibition [20] [%]
O=C1Nc2ccccc2/C1=C/Nc1ccc2[nH]c(=O)[nH]c2c1,4.72,1.72,0.7,2.03,4.75,1.79,2.19,4.45,16.5,5.28,14,5.54,11.7,1.49,6.34,3.41,13.8,2.23,8.47,0.24
NC(=O)c1sc(-n2cnc3ccccc32)cc1OCc1ccccc1Br,3.85,1.56,-0.46,1.86,2.63,1.02,2.96,5.36,9.59,7.73,6.86,5.8,8.54,3.41,5.69,3.61,5.73,3.19,5.64,2.06
COc1cc2ncnc(Nc3ccc(C)c(O)c3)c2cc1OC,7.37,3.5,1.78,3.41,5.28,2.8,5.81,4.73,9.92,5.41,10.5,5.98,8.58,3.2,3.61,2.18,3.65,2.05,2.06,0.48
